These results are taken from PubChem BioAssay (NCI).

The structures appear in SMILES notation. Several values for one entry are separate records, joined by “and”; a condition that tells them apart may be missing. Identical values can stand only once. Compounds without any hit were thinned out: in the full panel of roughly 83,000, 20% have a hit.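 Treatment: one concentration, 48 hours, 96-well format. Scoring: percent growth, with anything below 10 considered active.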 Some compounds were tested as several samples or in several runs, with calls that do not always agree. Activity calls are given as the source filed them.

For one assay, the system named is ACHN renal. The assay is described as follows: NCI-60 one-dose screen, 48 h (100 = growth as untreated, 0 = no growth, -100 = all killed). Particulars: 10 µM unless noted.
As to `Oc1ccc2ccccc2c1N=Nc1ccccn1`, the growth is 11.9% (inactive).

As for `OC(c1cc(-c2ccc(C(F)(F)F)cc2)nc(C(F)(F)F)c1)C1CCCCN1` (stereo not given), the growth was -24% (active) and 0.945% (active) and 24.3% (inactive).

On to `C/C(=N/NC(N)=S)c1ccc(C)cc1`, for which the growth was 96.6% (inactive).

`O=C1CSC(=S)N1Cc1cccnc1`: the growth is 97.2% (inactive).

Take `O=C(c1ccccc1)C(Br)[N+](=O)[O-]` (stereo not given): the growth is 86.8% (inactive).

Regarding `CC(/C=N/NC(N)=S)Cc1ccc(C(C)C)cc1` (stereo not given), the growth was 103% (inactive).

For `Nc1cc(-c2ccccc2)ccc1O`, the growth is 104% (inactive).

In the case of `Oc1c(C(Nc2ccccc2)c2ccccc2)ccc2cccnc12` (stereo not given), the growth was 42.9% (inactive).

For `O=C(Cc1nc2cc(Cl)c(Cl)cc2nc1CC(=O)c1cccnc1)c1cccnc1`, the growth was 60.9% (inactive).

`COc1cccc2c1C(=O)c1c(O)c3c(c(O)c1C2=O)C[C@@](O)(C(=O)CO)C[C@@H]3OC1CC(OC(C)=O)C(OC(C)=O)C(C)O1` (stereo not given in full): the growth is -92.2% (active).

Regarding `O=[N+]([O-])c1ccc([I+]c2ccccc2)cc1`, the growth was 64.2% (inactive).

Take `O=C1C=CC(=O)N1c1ccccc1`: the growth was -37.3% (active).

For `O=[N+]([O-])CC(O)c1ccccc1` (stereo not given), the growth was 102% (inactive).

On to `CCCCCCCCCCCCNCCCc1ccccc1`, for which the growth was 78.1% (inactive).

Turning to `CN=C(N)N/N=C(\C)c1ccc2c(c1)Cc1ccccc1-2`, the growth is -92.1% (active).

Take `CCN(CC)CCNc1ccc([N+](=O)[O-])c2sc3ccccc3c(=O)c12`: the growth was 6.41% (active).

Take `O/N=C1\c2ccccc2-c2ccc(F)cc21`: the growth was 87.1% (inactive).

For the compound `COc1cc(NC(=O)C2=C(C)NC(C)=C(C(=O)Nc3cc(OC)c(Cl)cc3OC)C2c2cccc([N+](=O)[O-])c2)c(OC)cc1Cl`, the growth is 29.2% (inactive).

With `CCN(CC)CCNC(Cc1ccccc1)c1ccc(OCc2ccccc2)cc1` (stereo not given), the growth was 61.4% (inactive).

As to `c1ccc(C2NCCNC2c2ccccc2)cc1` (stereo not given), the growth is 108% (inactive).

For the compound `COC(=O)Nc1nc2ccc(C3(c4ccc(F)cc4)OCCO3)cc2[nH]1`, the growth is 41.9% (inactive).

Regarding `O=[N+]([O-])c1ccc(Oc2ccccc2Cl)c([N+](=O)[O-])c1`, the growth is 100% (inactive).

As for `O=C(O)c1ccc2c(c1)C(=O)c1ccccc1C2=O`, the growth was 103% (inactive).

Turning to `C=C(C(N)=O)C(N)C(=O)O` (stereo not given), the growth is 108% (inactive).

As for `CCC[CH2][Sn]1([CH2]CCC)[O]C2C(CO)OC(n3ccc(N)nc3=O)C2[O]1` (stereo not given), the growth was -83.9% (active).

Take `COc1cc2c(c(OC)c1OC)-c1ccc(NCc3ccccc3)c(=O)cc1[C@@H](NC(C)=O)CC2`: the growth is 28.8% (inactive).

Take `CCN1CCCC(Nc2cc(C)nc(/N=C(/N)Nc3ccc(Cl)c(Cl)c3)n2)C1` (stereo not given): the growth is -25.1% (active).

As to `CN=C(N)N/N=C(\c1ccccc1)c1ccc(Br)cc1`, the growth was 21.5% (inactive).

For the compound `O=C(NOC(=O)c1ccccc1)c1ccccc1`, the growth is 101% (inactive).

`O=[n+]1c2ccccc2n([O-])c2cc(Cl)ccc21`: the growth is 20.7% (inactive).

Regarding `C(=N\Nc1ccc2ccccc2n1)/c1ccccn1`, the growth was 7.28% (active).

On to `O=C(CCl)N1c2ccccc2Sc2c1ccc1ccccc21`, for which the growth was 78.7% (inactive).

Take `CC(C)c1ccc(Nc2n[nH]c(=S)s2)cc1`: the growth is 106% (inactive).

A further assay deals with CAKI-1 renal. The assay is described as above. Particulars: 10 µM unless noted.
`Oc1ccc2ccccc2c1N=Nc1ccccn1`: the growth is 11.7% (inactive).

For the compound `OC(c1cc(-c2ccc(C(F)(F)F)cc2)nc(C(F)(F)F)c1)C1CCCCN1` (stereo not given), the growth is -7.29% (active) and -52.3% (active) and 45.9% (inactive).

For `C/C(=N/NC(N)=S)c1ccc(C)cc1`, the growth was 99.8% (inactive).

On to `N#Cc1c2ccccc2nc2ccccc12`, for which the growth is 98% (inactive).

Take `O=C1CSC(=S)N1Cc1cccnc1`: the growth is 63.9% (inactive).

`O=C(c1ccccc1)C(Br)[N+](=O)[O-]` (stereo not given): the growth is 93% (inactive).

As to `CC(/C=N/NC(N)=S)Cc1ccc(C(C)C)cc1` (stereo not given), the growth was 58.7% (inactive).

As to `Oc1c(C(Nc2ccccc2)c2ccccc2)ccc2cccnc12` (stereo not given), the growth was 29.1% (inactive).

With `O=C(Cc1nc2cc(Cl)c(Cl)cc2nc1CC(=O)c1cccnc1)c1cccnc1`, the growth was 72.5% (inactive).

For `COc1cccc2c1C(=O)c1c(O)c3c(c(O)c1C2=O)C[C@@](O)(C(=O)CO)C[C@@H]3OC1CC(OC(C)=O)C(OC(C)=O)C(C)O1` (stereo not given in full), the growth is -40.5% (active).

Turning to `O=[N+]([O-])c1ccc([I+]c2ccccc2)cc1`, the growth is 23.1% (inactive).

`O=[N+]([O-])CC(O)c1ccccc1` (stereo not given): the growth is 95.9% (inactive).

Consider `CCCCCCCCCCCCNCCCc1ccccc1`, for which the growth was 93% (inactive).

Regarding `CN=C(N)N/N=C(\C)c1ccc2c(c1)Cc1ccccc1-2`, the growth was -53.9% (active).

Turning to `CCN(CC)CCNc1ccc([N+](=O)[O-])c2sc3ccccc3c(=O)c12`, the growth is -0.017% (active).

With `O/N=C1\c2ccccc2-c2ccc(F)cc21`, the growth was 94.1% (inactive).

On to `COc1cc(NC(=O)C2=C(C)NC(C)=C(C(=O)Nc3cc(OC)c(Cl)cc3OC)C2c2cccc([N+](=O)[O-])c2)c(OC)cc1Cl`, for which the growth is 21.4% (inactive).

As for `CCN(CC)CCNC(Cc1ccccc1)c1ccc(OCc2ccccc2)cc1` (stereo not given), the growth is 85.2% (inactive).

On to `c1ccc(C2NCCNC2c2ccccc2)cc1` (stereo not given), for which the growth is 97.6% (inactive).

For the compound `COC(=O)Nc1nc2ccc(C3(c4ccc(F)cc4)OCCO3)cc2[nH]1`, the growth was 40.8% (inactive).

For the compound `O=[N+]([O-])c1ccc(Oc2ccccc2Cl)c([N+](=O)[O-])c1`, the growth is 82.7% (inactive).

`O=C(O)c1ccc2c(c1)C(=O)c1ccccc1C2=O`: the growth is 96.4% (inactive).

With `C=C(C(N)=O)C(N)C(=O)O` (stereo not given), the growth was 116% (inactive).

Consider `CCC[CH2][Sn]1([CH2]CCC)[O]C2C(CO)OC(n3ccc(N)nc3=O)C2[O]1` (stereo not given), for which the growth is -82.7% (active).

With `COc1cc2c(c(OC)c1OC)-c1ccc(NCc3ccccc3)c(=O)cc1[C@@H](NC(C)=O)CC2`, the growth was 28.8% (inactive).

On to `CCN1CCCC(Nc2cc(C)nc(/N=C(/N)Nc3ccc(Cl)c(Cl)c3)n2)C1` (stereo not given), for which the growth was -40.6% (active).

Take `CN=C(N)N/N=C(\c1ccccc1)c1ccc(Br)cc1`: the growth was 0.888% (active).

For the compound `O=C(NOC(=O)c1ccccc1)c1ccccc1`, the growth was 86.5% (inactive).

As to `O=[n+]1c2ccccc2n([O-])c2cc(Cl)ccc21`, the growth is 19.3% (inactive).

As for `C(=N\Nc1ccc2ccccc2n1)/c1ccccn1`, the growth is 2.92% (active).

With `O=C(CCl)N1c2ccccc2Sc2c1ccc1ccccc21`, the growth was 80.7% (inactive).

For the compound `CC(C)c1ccc(Nc2n[nH]c(=S)s2)cc1`, the growth is 114% (inactive).
